Only a selection was taken, and hits are over-represented in it overall.
MgrA DNA FP = alters Staphylococcus aureus MgrA binding to DNA; fluorescence polarization; 0.13% of 84,000 active; inhibition, % (no concentration beside the values); in the data active = inhibition above about 30%, passing the limit was not always enough;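 also: 0% = protein plus DNA without compound and 100% = DNA alone without protein; higher means less MgrA bound to DNA so lower polarization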
* hit, by the source's call.

SMILES	MgrA DNA FP
Cc1cc(C(F)(F)F)nn1CC(=O)N1CCCCC1	2
CCOc1ccc(-c2cc(OC)c3c(C)oc(C)c3c(=O)c2)cc1	34
CC(C)c1ccc(S(=O)(=O)Nc2cc(SCC(=O)O)c(O)c3ccccc23)cc1	90*
CCC(C)N1C(=O)/C(=C\c2cnn(-c3ccccc3)c2)C(=O)NC1=S (centres undefined)	63*
COC(=O)CN(Cc1ccccc1)S(=O)(=O)c1ccc(C)cc1	1
CCOC(=O)c1sc(-n2ncc3c(=O)[nH]cnc32)nc1C	-2
c1coc(CNC2CCCCCCC2)c1	-7
Cc1ccccc1NC(=O)/C=N/O	-4
CCOC(=O)c1cc2c(=O)n3ccccc3nc2n(C(C)C)c1=NC(C)=O	3
Cc1ccc(C)n1-c1cccc(N)c1	2
Cc1cc2c(cc1C)CSC(c1ccccc1)SC2	-1
O=C(c1ccc2c(c1)sc1nc(-c3ccccc3)cn12)N1CCCC1	-1
O=C1N/C(=N/N=C/c2cccs2)SC1Cc1ccccc1 (centres undefined)	-2
CCN(C(=O)CSC1=NCCS1)C1CCCCC1	-2
CN(C)/C=C/C=C/c1cc(=O)cc(/C=C/C=C/N(C)C)o1	100*
c1ccc(OCc2cc(-c3ccccc3)n[nH]2)cc1	0
CN1C(=O)/C(=c2/[nH][nH]c(=O)/c2=C\C=C\c2ccccc2)C(=O)c2ccccc21	56*
O=C(c1ccco1)N1CCCN(C(=O)c2ccco2)CC1	1
CN(C)C(=O)Oc1nnc(SCC(=O)c2ccc3c(c2)OCCO3)n1C1Cc2ccccc2C1	0
O=C(CSc1nnc(-c2ccco2)c(-c2ccco2)n1)N1c2ccccc2Sc2ccc(Cl)cc21	22
COC(=O)c1ccc(C(=O)OC)c(NC(C)=O)c1	0
O=C(O)C=Cc1ccc(O)c(O)c1	4
CCSc1nc(C)c2cc(OC)ccc2n1	1
NC(CO)C(=O)NNCc1ccc(O)c(O)c1O (centres undefined)	6
CN1CCN(S(=O)(=O)N(C)C)CC1	0
SMILES	MgrA DNA FP
Cc1ccc(S(=O)(=O)Nc2ccc(Br)cc2C(NCC(=O)O)c2ccccc2)cc1 (centres undefined)	2
COc1ccc(N(C)C(=S)Nc2ccc3nc(-c4ccco4)c(-c4ccco4)nc3c2)cc1	60*
c1cc2c(cc1CNc1ccc(N3CCCC3)cc1)OCO2	18
c1coc(-c2nc3ccccc3nc2-c2ccco2)c1	22
CN1C(=O)/C(=C/c2ccc(-c3ccc(C(=O)O)cc3)o2)c2ccccc21	6
Cc1ccc(S(=O)(=O)/C(C#N)=C/c2ccccc2)cc1	3
CC1=C(C)C(=O)N(CCC(=O)O)C1=O	-3
O=C(c1ccc(Cl)c(Cl)c1)N1CCC(F)(CO)CC1	-2
CC(=O)c1ccc2c(c1)C1C=CCC1C(c1ccc(Cl)cc1Cl)N2 (centres undefined)	4
O=C1c2ccccc2CC1Sc1nnc(-c2ccco2)c(-c2ccco2)n1 (centres undefined)	96*
COc1ccc(C(=O)CSc2nnc(-c3ccco3)c(-c3ccco3)n2)cc1	51*
Oc1cccc(NCC(O)Cn2ccc3ccccc32)c1 (centres undefined)	-2
O=C(NC1CCNCC1)C1CCCC1	-1
COC(=O)C(C(=O)OC)C(Nc1ccccc1)c1ccccc1 (centres undefined)	101*
CCC(C)(C)NC(=O)c1ccc2c(c1)OCO2	1
CNC(=S)Nc1ccc(C)cc1	-1
Cc1ccc(-c2noc(-c3cc(C(C)(C)C)nn3Cc3ccccc3)n2)cc1	-2
O=C(COc1ccccc1)NCc1cn2ccsc2n1	3
CCN1C(=O)CC(c2ccc(OC)cc2)Sc2ccccc21 (centres undefined)	-2
CCCN1CC=C2C(C1)C(c1ccc(C(=O)OC)cc1)C(C#N)=C(N)C2(C#N)C#N (centres undefined)	9
CC(C)c1ccc(NC(=O)CNS(=O)(=O)c2ccccc2)cc1	2
Cc1ccc(/C=C2\CC/C(=C\c3ccc(C)o3)C2=O)o1	23
COC(=O)COc1ccc(S(=O)(=O)Nc2ccc(F)c(Cl)c2)cc1	2
CCOc1ccc(C=C2C(=O)OC(c3ccccc3)OC2=O)cc1 (centres undefined)	16
CSc1nn(-c2ccccc2)cc1C(=O)Nc1cccc(C(F)(F)F)c1	0
SMILES	MgrA DNA FP
CN1CCCc2cc(/C=C3\CC/C(=C/c4ccc5c(c4)N(C)CCC5)C3=O)ccc21	18
COc1ccccc1OCc1nc(-c2ccncc2)no1	-2
COc1ccccc1C(=O)N(c1ccccc1)C(C)C1CC1 (centres undefined)	4
CN(C)c1ccc(-n2nnnc2SCc2ccc(OC(F)(F)F)cc2)cc1	-2
CCOC(=O)[C@@H]1Nc2ccc(C(=O)O)cc2[C@@H]2C=CC[C@H]12	71*
O=C(NC1(C(=O)O)CC1)OCC1c2ccccc2-c2ccccc21	-2
CCCCn1c(SCC(=O)N2CCCC2)nc2ccccc2c1=O	2
N#Cc1c(-c2ccco2)cc(-c2ccccc2)[nH]c1=O	10
O=C1CC(=O)c2ccc3c4c(ccc1c24)C(=O)CC3=O	93*
O=C(CCCCC(=O)NCC(=O)ON1C(=O)CCC1=O)NCC(=O)ON1C(=O)CCC1=O	-2

Compound activity (PubChem)
